Compound activity (PubChem)
Only some compounds are listed: those with a hit (about 0.88% of all), similar ones and a draw of the others.
ERG-DNA inh: inhibitors of human ERG Ets domain-DNA interaction; hit rate 0.028% among 370,000; P11308; fluorescence polarization, His-ERG Ets domain / labelled DNA; Potency, µM (titrated, usually from 76.9 µM), for the others: at the top dose FP activity, negative = inhibition, usual class: inhibitors; active = well fitted inhibition curve with a large enough effect in the polarisation, with a control signal flat; inconclusive = small, poorly fitted or top-dose-only effect, or effect the other way, or a change in a side signal; inactive = no such curve, though single readings can be large or run the other way; the % refers to the polarisation;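 also: polarization taken with two DNA probes labelled with fluorescein and Texas red; % of control where 0% means no effect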
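His-tagged ERG Ets domain (1 uM in the protein solution; 300mM KCl, 50mM Tris-HCl, 1mM EDTA, 1mM DTT, pH 7.5) received compound, then a probe mix of 5 nM fluorescein-DNA and 100nM Texas-615-DNA. Fluorescence polarization was read for both dyes.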
KAT2A inh: inhibitors of human GCN5L2 histone acetyltransferase | GCN5L2 HAT assay, ThioGlo1 CoA-SH fluorescence | Q92830 | Potency, µM (titrated, usually from 58.9 µM), inactives show at the top dose activity change, negative = inhibition, hits mostly inhibitors | hit rate 0.21% among 390,000; also: % is scaled to controls: 0 for no effect and ±100 for the full control effect
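GCN5L2 (20nM final) in 50mM HEPES, 0.1mM EDTA pH 7.5, 0.01% Tween-20 was preincubated 15 min at room temperature with compound, then given ThioGlo1 (50uM), H3(1-25) peptide (75uM) and acetyl-CoA (70uM); CoA-thiol fluorescence (Ex340/Em540) was read at 0 and 20 min.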
WRN helicase inh: blocks human WRN helicase. WRN helicase unwinding, fluorescent forked duplex, kinetic. Potency, µM (titrated, usually from 114 µM), without a hit: top-dose activity change, negative = inhibition, usual class: inhibitors. hit rate 0.46% among 360,000. AID 651768; also: % is scaled to controls: 0 for no effect and ±100 for the full control effect; nearly all actives have a fitted effect of over 55% in size
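Primary qHTS, 1536-well format. 20 nM WRN + compound, 15 min RT; start with 100 nM forked fluorophore/quencher duplex, 2 mM ATP (final); kinetic read ex 525/em 598 nm.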
APE1 inh-1: APE1 (human) endonuclease inhibition. P27695. recombinant APE1, TAMRA/BHQ-2 abasic DNA cleavage fluorescence. Potency, µM (top dose mostly 65.8 µM), for inactives: top-dose activity change, negative = inhibition, usual class: inhibitors. hit rate 0.35% among 350,000. AID 2517;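 also: plate controls were vehicle for no effect and reference inhibitor for full effect; nearly all actives have a fitted effect of over 55% in size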
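Enzyme (0.75 nM final) and test compound are incubated 15 min at room temperature before adding 50 nM quenched THF abasic-site duplex. Cleavage dequenches TAMRA, followed at 525/598 nm over three reads one minute apart.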
BLM inh: inhibitors of human Bloom syndrome helicase BLM. P54132. recombinant BLM DNA unwinding, fluorescence dequenching. Potency, µM (top dose mostly 56.1 µM), without a hit: at the top dose activity change, negative = inhibition, actives largely listed as inhibitors. hit rate 0.2% among 350,000. AID 2528;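 also: plate controls were vehicle for no effect and no enzyme for full effect; nearly all actives have a fitted effect of over 35% in size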
RECQ1 inh: inhibitors of human RECQ1 DNA helicase. RECQ1 DNA unwinding, red fluorescence kinetic read. Potency, µM (series often up to 57.3 µM), without a hit: top-dose activity, negative = inhibition, hits mostly inhibitors. hit rate 0.54% among 240,000. AID 2549;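 also: plate controls were vehicle for no effect and no enzyme for full effect; nearly all actives have a fitted effect of over 30% in size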
Target sequence (P46063 whole entry, looked up): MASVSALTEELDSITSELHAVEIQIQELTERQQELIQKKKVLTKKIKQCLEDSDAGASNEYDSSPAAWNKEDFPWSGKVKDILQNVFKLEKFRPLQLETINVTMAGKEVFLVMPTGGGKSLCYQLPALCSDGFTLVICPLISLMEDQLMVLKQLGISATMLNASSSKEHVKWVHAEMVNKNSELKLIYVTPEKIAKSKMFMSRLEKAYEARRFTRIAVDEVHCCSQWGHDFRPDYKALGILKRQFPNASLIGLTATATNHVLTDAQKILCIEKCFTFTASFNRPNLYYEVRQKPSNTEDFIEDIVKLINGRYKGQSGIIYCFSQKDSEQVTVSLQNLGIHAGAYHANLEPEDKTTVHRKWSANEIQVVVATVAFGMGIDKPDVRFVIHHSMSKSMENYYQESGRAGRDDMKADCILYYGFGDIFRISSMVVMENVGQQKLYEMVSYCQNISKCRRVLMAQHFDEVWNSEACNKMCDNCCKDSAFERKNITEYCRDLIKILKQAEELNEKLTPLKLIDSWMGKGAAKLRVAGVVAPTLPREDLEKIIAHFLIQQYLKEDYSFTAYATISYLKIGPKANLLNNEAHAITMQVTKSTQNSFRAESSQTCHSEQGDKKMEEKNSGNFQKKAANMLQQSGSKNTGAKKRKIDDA
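RECQ1T1 50 nM; forked duplex (20 bp + 30-nt ss tails) 200 nM, ATP 2 mM final; pH 8.0, 2 mM MgCl2, 2.5 ug/ml poly(dI-dC); 15 min compound preincubation; discontinuous kinetic read over 2 h at RT.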
APE1 dye cs: counter-screen for APE1 inhibitors: DNA dye displacement; shares compounds with APE1 inh-1; DNA fluorescent dye displacement counterscreen, fluorescence; Potency, µM (series often up to 28.5 µM), without a hit: at the highest dose activity change, negative = inhibition, actives largely listed as inhibitors; hit rate 7% among 480;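 also: loss of thiazole orange fluorescence as the dye is displaced from duplex DNA; 0% = ThO with dsDNA and no compound and -100% = ThO without dsDNA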
Endo IV inh: blocks E. coli endonuclease IV DNA cleavage. shares compounds with APE1 inh-1. E. coli Endo IV, fluorogenic AP-site DNA cleavage. Potency, µM (highest dose often 27.1 µM), for inactives: at the top dose activity change, negative = inhibition, most hits filed as inhibitors. hit rate 4% among 560;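 also: plate controls were uninhibited enzyme wells for no effect and no enzyme buffer wells for full effect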
APE1 inh-2: APE1 (human) endonuclease inhibition, confirmation | shares compounds with APE1 inh-1 | purified APE1, fluorogenic abasic-site DNA cleavage | Potency, µM (doses to about 57.1 µM), inactives show at the top dose activity change, negative = inhibition, most hits filed as inhibitors | hit rate 44% among 750 | AID 2572; also: % is scaled to controls: 0 for no effect and ±100 for the full control effect; nearly all actives have a fitted effect of over 30% in size
APE1 FP inh: APE1 (human) DNA binding inhibition, fluorescence polarization | shares compounds with APE1 inh-1 | APE1 binding to TAMRA-labelled double-stranded DNA, fluorescence polarization displacement | hit rate 7% among 480 | Potency, µM (highest dose often 28.5 µM), inactives show at the highest dose activity, negative = inhibition, actives largely listed as inhibitors; also: % is scaled to controls: 0 for no effect and ±100 for the full control effect
Active calls of the source: *; i = inactive; ? = inconclusive; . = no result shown; ! = not active in a repeat; [ ] = remark or other dose. Unless noted, calls follow the shape of the dose curve; as a rule, active = well fitted curve in the direction sought with a large enough effect; inconclusive = small, poorly fitted or top-dose-only effect, or another doubt; inactive = no such curve, though single readings can be large; an effect the other way counts as inactive or inconclusive. Potency is read from the fitted curve at half-maximal effect.

SMILES	ERG-DNA inh	KAT2A inh	WRN helicase inh	APE1 inh-1	BLM inh	RECQ1 inh	APE1 dye cs	Endo IV inh	APE1 inh-2	APE1 FP inh
O=C(O[C@@H]1OC2COC(=O)c3cc(O)c(O)c(O)c3-c3c(cc(O)c(O)c3O)C(=O)O[C@@H]([C@H]1O)[C@@H]2O)c1cc(O)c(O)c(O)c1	1%	?	?	0.071µM*	5.6µM*	-29%	-7%	111%	0.05µM*	?
CCCN(CCC)C(=O)Cc1ccc(F)cc1	3%	-1%	0%	-9%	1%	i	.	.	?	.
O=C(CCNC(=O)c1ccco1)NC(Cc1c[nH]c2ccccc12)C(=O)O (centres undefined)	4%	-1%	6%	17%	.	.	.	.	.	.
COc1cc(NC(=O)CCNS(=O)(=O)c2ccc3c(c2)CCC(=O)N3)cc(OC)c1	4%	2%	4%	-4%	0%	-12%	.	.	.	.
C/C(=C(/CCO)SS/C(CCO)=C(\C)N(C=O)Cc1cnc(C)nc1N)N(C=O)Cc1cnc(C)nc1N	.	-3%	.	.	-8%	.	.	.	.	.
CN(Cc1ccco1)C(=O)CCc1nc2sc3c(c2c(=O)[nH]1)CCCC3	15%	-9%	-23%	0%	-15%	.	.	.	.	.
CC(N=Cc1cccc(O)c1O)c1ccccc1 (centres undefined)	-12%	-16%	32µM*	14µM*	-10%	22µM*	5%	13%	-7%[24.4 µM]	-3%
Cc1ccc(N2CC(C(=O)NCCC(C)C)CC2=O)cc1 (centres undefined)	2%	-1%	4%	3%	-1%	-3%	.	.	.	.
CCCCN(C)C(=O)Cn1c(SCC(=O)Nc2ccc(C)c(C)c2)nc2ccccc21	0%	-5%	.	.	-5%	.	.	.	.	.
CN1CCN(C2=CC3=CC(=C(C#N)C#N)CCC3CC2)CC1 (centres undefined)	102%	-4%	-6%	-1%	-27%	-10%	.	.	.	.
CCOC(=O)[C@H](CCc1ccccc1)N[C@@H](C)C(=O)N1CCC[C@H]1C(=O)O	12%	?	-3%	0.063µM*!	-9%	-7%	-2%[57.1 µM]	25%[57.1 µM]	6%	5%[57.1 µM]
CC(C)(C)n1ncc2c(=O)n(Cc3ccc(-c4ccccc4C#N)cc3)cnc21	.	.	.	12%	.	.	.	.	.	.
Cc1cc(C(=O)N/N=C/c2ccc(O)c(O)c2O)c(C)n1-c1ccccc1	-10%	?	-5%	4.5µM*	-7%	-1%	-10%	30%	?	-87%
O=C(O)CSc1cc(NS(=O)(=O)c2ccc(Br)cc2)c2ccccc2c1O	-2%	38%	50µM*	2%	?	.	.	.	.	.
CC1CCC2C(=O)N3C(CCC(C)[C@@H]3c3ccc(-c4ccco4)cc3)C(=O)N2C1c1cccc(N2CCCC2=O)c1 (some centres undefined)	.	.	.	?	-14%[12.4 µM]	3%[11.5 µM]	.	.	.	.
O=C(Cc1csc(N2CCOCC2)n1)N/N=C/c1ccc(O)c(O)c1O	14%	-14%	22µM*	2.2µM*	-12%	?	?	92%	?	4%
CCOc1cc(/C=C2\C(=O)N(c3ccc(C(N)=O)cc3)N=C2C)ccc1OC(=O)c1cccs1	7%	0%	?	28µM*	-17%	-1%	?	-10%	-7%[24.4 µM]	-6%
COc1ccc(/C=N/NC(=O)COc2cccc3cccnc23)cc1OC	1%	-9%	-15%	-2%	30%	-8%	.	.	?	.
Cc1nnc(SCC(=O)Nc2c(C)n(C)n(-c3ccccc3)c2=O)n1Cc1ccccc1	-4%	-8%	-6%	-2%	2%	-4%	.	.	.	.
C=C[C@H]1CCC=C2C(=O)CCC[C@@H]21	.	.	.	3%	-4%	0%	.	.	.	.
Cc1c(O)cc2c(c1O)C(=O)CC(c1ccc(O)cc1)O2 (centres undefined)	0%	0%	-8%[11.6 µM]	1.6µM*	-25%	25µM*	-11%	-3%	4.5µM*	?
O=C(O)c1ccc(-c2ccc(/C=C3\NC(=O)N(Cc4ccc(Cl)cc4)C3=O)o2)cc1	1%	-12%	-10%[11.6 µM]	-31%	-1%	10%	.	.	?	.
Cc1cccc(OC(=O)Cn2c(C(F)(F)F)nc3ccccc32)c1	-1%	-2%	1%	35µM*	-2%	0%	-6%	3%	?	-90%
CC(C)[C@H](CN(N=O)[C@@H](Cc1ccccc1)CN(C)N=O)N(CCc1ccccc1)N=O	-10%	-8%	-7%	-7%	-9%	-9%	.	.	.	.
O=C(CSc1nc(-c2ccccc2)nc2ccc(F)cc12)Nc1cccc(C(=O)O)c1	-2%	18%	-21%	2%	-10%	-4%	.	.	-31%	.
SMILES	ERG-DNA inh	KAT2A inh	WRN helicase inh	APE1 inh-1	BLM inh	RECQ1 inh	APE1 dye cs	Endo IV inh	APE1 inh-2	APE1 FP inh
CCN(CC)C1=CC(=O)OC12CCCCC2	-1%	20µM*	9%	18%	4%	7%	.	.	.	.
O=C(N/N=C/c1ccc2c(c1)OCO2)c1cc2ccccc2o1	4%	-11%	-5%	?	-21%	-14%	.	.	40µM*	.
N#Cc1nc(Nc2ccccc2)nc(NC2CCCCC2)n1	.	.	.	35µM*	-15%	-9%	-6%[57.1 µM]	17%[57.1 µM]	-2%	?
CCOC(=O)NC1(NCc2ccccc2)Oc2ccccc2O1	-4%	-7%	-24%	2.5µM*	1%	?	0%	26%	?	1%
O=c1c(S(=O)(=O)c2ccccc2)cn(Cc2cccc(F)c2)c2cc(N3CCOCC3)c(F)cc12	0%	-6%	.	.	-6%	.	.	.	.	.
Nc1ccn([C@@H]2O[C@H](CO)[C@@H](O)[C@H]2O)c(=O)n1	-20%	-10%	4%	15%	2%	i	.	.	.	.
Cc1ccc(-n2c(=O)c3ccc(C(=O)NCc4ccccc4Cl)cc3n(CC(=O)Nc3cccc(F)c3)c2=O)cc1	0%	-1%	.	.	0%	.	.	.	.	.
O=C1CSC(=S)N1N1C(=O)c2cccc([N+](=O)[O-])c2C1=O	.	-12%	.	?	121%	?	.	.	?	.
CC(C)(C)C1CCSC2=NCCC[C@]2(c2ccccc2)C1 (some centres undefined)	.	.	-2%	.	.	.	.	.	.	.
